# Test results from the supplement of paper PMC8728848.
# Many of the other results were omitted from the sample, so the strongest signals are more common in it than they were.
# B1: ABA (Agaricus bisporus), Q00022 (protein)
# chain: MTYTISIRVYQTTPKGFFRPVERTNWKYANGGTWDEVRGEYVLTMGGSGTSGSLRFVSSDTDESFVATFGVHNYKRWCDIVTNLTNEQTALVINQEYYGVPIRDQARENQLTSYNVANAKGRRFAIEYTVTEGDNLKANLIIG
# Assays:
# Experiment in all cases: glycan array binding signal (z-score within array); higher = stronger binding
# Conditions in all cases: glycan notation: IUPAC condensed, linker removed
# [1] = target: Fuc(a1-2)Gal(b1-3)GalNAc(a1-3)[Fuc(a1-2)]Gal(b1-4)Glc
# Summary of the method: (§1)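 Arrays were curated from the Consortium for Functional Glycomics database, 3228 in total, and kept only where the protein sequence was available. Binding is expressed as a within-array Z-score. This score was averaged across arrays of the same protein sequence at different concentrations or buffers and across linkers, and negative values can be read as non-binding.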
# [2] = target: Fuc(a1-2)Gal(b1-3)GalNAc(a1-3)[Fuc(a1-2)]Gal(b1-4)GlcNAc
# Summary of the method: as §1
# [3] = target: Fuc(a1-2)Gal(b1-3)GalNAc(b1-4)[Neu5Ac(a2-3)]Gal(b1-4)Glc
# Summary of the method: as §1
# [4] = target: Fuc(a1-2)Gal(b1-3)GlcNAc(b1-3)[Fuc(a1-2)Gal(b1-3)GlcNAc(b1-6)]GalNAc
# Summary of the method: as §1
# [5] = target: Fuc(a1-2)Gal(b1-4)GlcNAc(b1-2)[Fuc(a1-2)Gal(b1-4)GlcNAc(b1-4)]Man(a1-3)[Fuc(a1-2)Gal(b1-4)GlcNAc(b1-2)Man(a1-6)]Man(b1-4)GlcNAc(b1-4)GlcNAc
# Summary of the method: as §1
# [6] = target: Fuc(a1-2)Gal(b1-4)GlcNAc(b1-3)Gal(b1-4)GlcNAc(b1-2)Man(a1-3)[Fuc(a1-2)Gal(b1-4)GlcNAc(b1-3)Gal(b1-4)GlcNAc(b1-2)Man(a1-6)]Man(b1-4)GlcNAc(b1-4)GlcNAc
# Summary of the method: as §1
# [7] = target: Fuc(a1-2)Gal(b1-4)GlcNAc6S
# Summary of the method: as §1
# [8] = target: Fuc(a1-2)Gal(b1-4)[Fuc(a1-3)]GlcNAc(b1-2)[Fuc(a1-2)Gal(b1-4)[Fuc(a1-3)]GlcNAc(b1-4)]Man(a1-3)[Fuc(a1-2)Gal(b1-4)[Fuc(a1-3)]GlcNAc(b1-2)Man(a1-6)]Man(b1-4)GlcNAc(b1-4)GlcNAc
# Summary of the method: as §1
# [9] = target: Fuc(a1-2)[Gal(a1-3)]Gal(b1-3)GalNAc
# Summary of the method: as §1
# [10] = target: Fuc(a1-2)[Gal(a1-3)]Gal(b1-4)[Fuc(a1-3)]GlcNAc
# Summary of the method: as §1
# [11] = target: Fuc(a1-3)[Gal(b1-4)]GlcNAc(b1-3)Gal(b1-3)[Fuc(a1-4)]GlcNAc
# Summary of the method: as §1
# Gal(a1-3)Gal(b1-3)GlcNAc = target: Gal(a1-3)Gal(b1-3)GlcNAc
# Summary of the method: as §1
# Gal(a1-3)GalNAc = target: Gal(a1-3)GalNAc
# Summary of the method: as §1
# [12] = target: Gal(b1-3)GalNAc(a1-3)[Fuc(a1-2)]Gal(b1-4)Glc
# Summary of the method: as §1
# [13] = target: Gal(b1-3)GalNAc(a1-3)[Fuc(a1-2)]Gal(b1-4)GlcNAc
# Summary of the method: as §1
# [14] = target: Gal(b1-3)GlcNAc(b1-3)Gal(b1-4)[Fuc(a1-3)]GlcNAc
# Summary of the method: as §1
# [15] = target: Gal(b1-3)GlcNAc(b1-6)GalNAc
# Summary of the method: as §1
# Gal(b1-4)Glc6S = target: Gal(b1-4)Glc6S
# Summary of the method: as §1
# [16] = target: Gal(b1-4)GlcNAc(b1-2)Man(a1-6)[GlcNAc(b1-2)Man(a1-3)]Man(b1-4)GlcNAc(b1-4)GlcNAc
# Summary of the method: as §1
# [17] = target: Gal(b1-4)GlcNAc(b1-2)[Gal(b1-4)GlcNAc(b1-4)]Man(a1-3)[GlcNAc(b1-4)][Gal(b1-4)GlcNAc(b1-2)Man(a1-6)]Man(b1-4)GlcNAc(b1-4)GlcNAc
# Summary of the method: as §1
# [18] = target: Gal(b1-4)GlcNAc(b1-3)Gal(b1-4)GlcNAc(b1-2)Man(a1-3)[Gal(b1-4)GlcNAc(b1-3)Gal(b1-4)GlcNAc(b1-2)Man(a1-6)]Man(b1-4)GlcNAc(b1-4)GlcNAc
# Summary of the method: as §1
# [19] = target: Gal(b1-4)GlcNAc(b1-3)Gal(b1-4)GlcNAc(b1-3)[Gal(b1-4)GlcNAc(b1-3)Gal(b1-4)GlcNAc(b1-6)]GalNAc
# Summary of the method: as §1
# Gal(b1-4)GlcNAc6P = target: Gal(b1-4)GlcNAc6P
# Summary of the method: as §1
# Gal3S(b1-3)GalNAc = target: Gal3S(b1-3)GalNAc
# Summary of the method: as §1
# Gal3S4S(b1-4)GlcNAc = target: Gal3S4S(b1-4)GlcNAc
# Summary of the method: as §1
# GalNAc(a1-3)Gal = target: GalNAc(a1-3)Gal
# Summary of the method: as §1
# GalNAc(b1-3)GalNAc = target: GalNAc(b1-3)GalNAc
# Summary of the method: as §1
# [20] = target: GlcNAc(b1-2)Man(a1-3)[GlcNAc(b1-2)Man(a1-6)]Man(b1-4)GlcNAc(b1-4)GlcNAc
# Summary of the method: as §1
# [21] = target: GlcNAc(b1-2)Man(a1-3)[GlcNAc(b1-4)][GlcNAc(b1-2)Man(a1-6)]Man(b1-4)GlcNAc(b1-4)GlcNAc
# Summary of the method: as §1
# [22] = target: GlcNAc(b1-2)[GlcNAc(b1-4)]Man(a1-3)[GlcNAc(b1-4)][GlcNAc(b1-2)[GlcNAc(b1-6)]Man(a1-6)]Man(b1-4)GlcNAc(b1-4)[Fuc(a1-6)]GlcNAc
# Summary of the method: as §1
# [23] = target: GlcNAc(b1-3)Gal(b1-4)GlcNAc(b1-3)Gal(b1-4)GlcNAc(b1-2)Man(a1-3)[GlcNAc(b1-3)Gal(b1-4)GlcNAc(b1-3)Gal(b1-4)GlcNAc(b1-2)Man(a1-6)]Man(b1-4)GlcNAc(b1-4)[Fuc(a1-6)]GlcNAc
# Summary of the method: as §1
# [24] = target: GlcNAc(b1-3)Gal(b1-4)GlcNAc(b1-6)[GlcNAc(b1-3)Gal(b1-3)]GalNAc
# Summary of the method: as §1
# [25] = target: GlcNAc(b1-4)GlcNAc(b1-4)GlcNAc
# Summary of the method: as §1
# Kdn(a2-3)Gal(b1-3)GalNAc = target: Kdn(a2-3)Gal(b1-3)GalNAc
# Summary of the method: as §1
# Kdn(a2-6)Gal(b1-4)GlcNAc = target: Kdn(a2-6)Gal(b1-4)GlcNAc
# Summary of the method: as §1
# [26] = target: Man(a1-2)Man(a1-3)[Man(a1-2)Man(a1-6)]Man(a1-6)[Man(a1-2)Man(a1-2)Man(a1-3)]Man(b1-4)GlcNAc(b1-4)GlcNAc
# Summary of the method: as §1
# [27] = target: Man(a1-3)[Man(a1-6)]Man(a1-6)[Man(a1-2)Man(a1-3)]Man(b1-4)GlcNAc(b1-4)GlcNAc
# Summary of the method: as §1
# [28] = target: Neu5Ac(a2-3)Gal(b1-4)GlcNAc(b1-3)Gal(b1-4)GlcNAc(b1-2)Man(a1-3)[Neu5Ac(a2-3)Gal(b1-4)GlcNAc(b1-3)Gal(b1-4)GlcNAc(b1-2)Man(a1-6)]Man(b1-4)GlcNAc(b1-4)GlcNAc
# Summary of the method: as §1
# [29] = target: Neu5Ac(a2-3)Gal(b1-4)GlcNAc(b1-3)Gal(b1-4)GlcNAc(b1-3)Gal(b1-4)GlcNAc(b1-2)Man(a1-3)[Neu5Ac(a2-3)Gal(b1-4)GlcNAc(b1-3)Gal(b1-4)GlcNAc(b1-3)Gal(b1-4)GlcNAc(b1-2)Man(a1-6)]GalNAc
# Summary of the method: as §1
# [30] = target: Neu5Ac(a2-3)Gal(b1-4)GlcNAc(b1-3)Gal(b1-4)GlcNAc(b1-3)[Neu5Ac(a2-3)Gal(b1-4)GlcNAc(b1-3)Gal(b1-4)GlcNAc(b1-6)]GalNAc
# Summary of the method: as §1
# [31] = target: Neu5Ac(a2-3)GalNAc(b1-4)GlcNAc
# Summary of the method: as §1
# [32] = target: Neu5Ac(a2-3)[GalNAc(b1-4)]Gal(b1-4)Glc
# Summary of the method: as §1
# [33] = target: Neu5Ac(a2-3)[GalNAc(b1-4)]Gal(b1-4)GlcNAc(b1-3)GalNAc
# Summary of the method: as §1
# [34] = target: Neu5Ac(a2-6)Gal(b1-4)GlcNAc(b1-3)Gal(b1-4)GlcNAc(b1-3)GalNAc
# Summary of the method: as §1
# [35] = target: Neu5Ac(a2-6)Gal(b1-4)GlcNAc(b1-3)Gal(b1-4)GlcNAc(b1-3)[Neu5Ac(a2-6)Gal(b1-4)GlcNAc(b1-3)Gal(b1-4)GlcNAc(b1-6)]GalNAc
# Summary of the method: as §1
# [36] = target: Neu5Ac(a2-6)Gal(b1-4)GlcNAc(b1-6)[Gal(b1-3)GlcNAc(b1-3)]Gal(b1-4)Glc
# Summary of the method: as §1
# [37] = target: Neu5Ac(a2-6)GlcNAc(b1-4)GlcNAc
# Summary of the method: as §1
# [38] = target: Neu5Ac(a2-8)Neu5Ac(a2-3)Gal(b1-4)Glc
# Summary of the method: as §1
# [39] = target: Neu5Ac(a2-8)Neu5Ac(a2-8)Neu5Ac
# Summary of the method: as §1
# Neu5Ac(b1-6)GalNAc = target: Neu5Ac(b1-6)GalNAc
# Summary of the method: as §1
binder,measurement,setting,value
B1,glycan array binding signal (z-score),[1],-0.201
same,glycan array binding signal (z-score),[2],0.475
same,glycan array binding signal (z-score),[3],-0.192
same,glycan array binding signal (z-score),[4],-0.172
same,glycan array binding signal (z-score),[5],-0.048
same,glycan array binding signal (z-score),[6],-0.157
same,glycan array binding signal (z-score),[7],-0.289
same,glycan array binding signal (z-score),[8],0.231
same,glycan array binding signal (z-score),[9],-0.239
same,glycan array binding signal (z-score),[10],-0.155
same,glycan array binding signal (z-score),[11],-0.058
same,glycan array binding signal (z-score),Gal(a1-3)Gal(b1-3)GlcNAc,-0.192
same,glycan array binding signal (z-score),Gal(a1-3)GalNAc,-0.118
same,glycan array binding signal (z-score),[12],3.56
same,glycan array binding signal (z-score),[13],3.27
same,glycan array binding signal (z-score),[14],-0.245
same,glycan array binding signal (z-score),[15],-0.25
same,glycan array binding signal (z-score),Gal(b1-4)Glc6S,-0.203
same,glycan array binding signal (z-score),[16],2.81
same,glycan array binding signal (z-score),[17],-0.25
same,glycan array binding signal (z-score),[18],2.52
same,glycan array binding signal (z-score),[19],1.8
same,glycan array binding signal (z-score),Gal(b1-4)GlcNAc6P,-0.104
same,glycan array binding signal (z-score),Gal3S(b1-3)GalNAc,2.46
same,glycan array binding signal (z-score),Gal3S4S(b1-4)GlcNAc,-0.254
same,glycan array binding signal (z-score),GalNAc(a1-3)Gal,-0.234
same,glycan array binding signal (z-score),GalNAc(b1-3)GalNAc,0.071
same,glycan array binding signal (z-score),[20],5.72
same,glycan array binding signal (z-score),[21],2.54
same,glycan array binding signal (z-score),[22],-0.287
same,glycan array binding signal (z-score),[23],1.39
same,glycan array binding signal (z-score),[24],2.74
same,glycan array binding signal (z-score),[25],-0.093
same,glycan array binding signal (z-score),Kdn(a2-3)Gal(b1-3)GalNAc,0.099
same,glycan array binding signal (z-score),Kdn(a2-6)Gal(b1-4)GlcNAc,-0.239
same,glycan array binding signal (z-score),[26],0.46
same,glycan array binding signal (z-score),[27],2.82
same,glycan array binding signal (z-score),[28],2.72
same,glycan array binding signal (z-score),[29],2.8
same,glycan array binding signal (z-score),[30],0
same,glycan array binding signal (z-score),[31],-0.276
same,glycan array binding signal (z-score),[32],-0.249
same,glycan array binding signal (z-score),[33],1.31
same,glycan array binding signal (z-score),[34],-0.201
same,glycan array binding signal (z-score),[35],2.26
same,glycan array binding signal (z-score),[36],-0.255
same,glycan array binding signal (z-score),[37],-0.229
same,glycan array binding signal (z-score),[38],-0.267
same,glycan array binding signal (z-score),[39],-0.247
same,glycan array binding signal (z-score),Neu5Ac(b1-6)GalNAc,-0.191
